ST2 IL33 inh: inhibitors of human ST2 (IL1RL1) binding to IL-33, primary screen, biochemical, AlphaLISA. Interleukin-1 receptor-like 1 (Homo sapiens), Q01638. AlphaLISA ST2-Fc/biotin-IL-33 interaction, 1 h. inhibition, % for hits at 17 µM. 78,000 compounds, 2.3% hits; in the data active = inhibition above about 30%
Target sequence (Q01638 whole entry, looked up): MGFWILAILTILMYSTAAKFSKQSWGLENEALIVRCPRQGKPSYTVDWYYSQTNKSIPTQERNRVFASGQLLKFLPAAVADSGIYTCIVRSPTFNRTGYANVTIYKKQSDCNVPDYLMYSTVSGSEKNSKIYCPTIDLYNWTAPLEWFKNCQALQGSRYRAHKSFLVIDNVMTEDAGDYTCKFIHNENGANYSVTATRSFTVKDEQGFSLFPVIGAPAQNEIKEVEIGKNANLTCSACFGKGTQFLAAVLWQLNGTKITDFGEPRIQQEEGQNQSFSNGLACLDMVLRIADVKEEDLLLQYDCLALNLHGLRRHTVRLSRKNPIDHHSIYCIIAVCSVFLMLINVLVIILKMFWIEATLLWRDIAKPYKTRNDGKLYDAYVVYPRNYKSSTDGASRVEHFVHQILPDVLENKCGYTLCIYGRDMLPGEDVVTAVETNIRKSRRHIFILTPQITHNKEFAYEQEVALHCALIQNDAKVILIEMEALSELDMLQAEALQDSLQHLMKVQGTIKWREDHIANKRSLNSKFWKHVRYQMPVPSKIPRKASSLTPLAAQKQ
* = called active by the depositor. This is one part of a sample in which hits are shown more often than they occur.

`COc1cc(C(Nc2cc(C)ccn2)c2ccc3cccnc3c2O)ccc1O` (configuration not stated) gave ST2 IL33 inh inactive.
Screening CC(=O)c1ccc(N2CCN(C(=O)C3c4ccccc4C(=O)N4CCc5ccccc5C34)CC2)cc1 (configuration not stated) returned ST2 IL33 inh inactive.
CCN(CC)S(=O)(=O)c1cc(C(=O)Nc2ccc(Cl)cn2)ccc1OC was read as ST2 IL33 inh inactive.
`COc1ccc(OCC(=O)Nc2ccc(C)c(OCc3cc(=O)n4ccc(C)cc4n3)c2)cc1` gave ST2 IL33 inh inactive.
`Cc1ccc(-c2csc(NC(=O)c3cc(=O)c4ccccc4o3)n2)c(C)c1` gave ST2 IL33 inh inactive.
O=c1[nH]c(/C=C\c2ccccc2Cl)nc2ccccc12 was read as ST2 IL33 inh 44%*.
`CC1=NN(c2cccc(Cl)c2)C(=O)/C1=C\c1ccc(-c2cc([N+](=O)[O-])ccc2O)o1` gave ST2 IL33 inh 91%*.
`CN1C[C@@H](NC(=O)COc2ccccc2)C[C@H]1c1nc(-c2cccnc2)no1` gave ST2 IL33 inh 65%*.
For C=CCN(CC=C)S(=O)(=O)c1ccc(NC(C)=O)cc1 the results were ST2 IL33 inh inactive.
Cc1ccc(-n2c(CN(C)S(C)(=O)=O)n[nH]c2=O)cc1C was read as ST2 IL33 inh inactive.
`CCc1ccc(N2CSC3=C(C#N)C(c4ccc(OC)cc4)CC(=O)N3C2)cc1` (configuration not stated) gave ST2 IL33 inh inactive.
Screening O=C(Nc1ccc2nn(-c3ccc(Cl)cc3)nc2c1)c1cccc(F)c1 returned ST2 IL33 inh inactive.
NC(N)=NS(=O)(=O)c1ccc(N=Cc2ccc([N+](=O)[O-])cc2)cc1 was read as ST2 IL33 inh inactive.
`CC(C)CNC(=O)c1cc(-c2ccc(Cl)c(Cl)c2)on1` gave ST2 IL33 inh inactive.
Screening CCC1(CC)OC(c2cccn2-c2ccc([N+](=O)[O-])cc2)Nc2ccccc21 (configuration not stated) returned ST2 IL33 inh 54%*.
`O=C1N=c2ccccc2=C1c1sc(Nc2ccc(Br)cc2)nc1O` gave ST2 IL33 inh 40%*.
Screening O=c1oc(-c2cc([N+](=O)[O-])ccc2Cl)nc2ccc(I)cc12 returned ST2 IL33 inh inactive.
For COc1ccc(-n2ncc3c(Nc4cccc(OC)c4)ncnc32)cc1 the results were ST2 IL33 inh inactive.
NC(=O)c1ccc(NS(=O)(=O)c2cccs2)cc1 was read as ST2 IL33 inh inactive.
Screening O=c1[nH]c(-c2ccc(Br)cc2)nc2ccccc12 returned ST2 IL33 inh inactive.
`Cc1ccccc1-n1ncc(C(C)NC(=O)CCn2cccn2)c1C` (configuration not stated) gave ST2 IL33 inh inactive.
O=C(N1CCc2ccccc21)C1(S(=O)(=O)c2ccc(Cl)cc2)CC1 was read as ST2 IL33 inh inactive.
`O=C(c1cnnn1-c1ccccc1)N(Cc1ccccn1)CC1CCCO1` (configuration not stated) gave ST2 IL33 inh inactive.
For O=S(=O)(c1ccc(-c2csc(=Nc3ccccc3)n2CCCO)cc1)N1CCOCC1 the results were ST2 IL33 inh 39%*.
Screening Cc1cccc(CSC2=NCCN2C(=O)c2ccc(S(=O)(=O)N3CCCCC3)cc2)c1 returned ST2 IL33 inh inactive.
`COc1cccc(C(=O)ON=C2C=CC(=O)C=C2)c1` gave ST2 IL33 inh inactive.
Screening CCCc1nnc(NC(=O)CCN2C(=O)CCC2=O)s1 returned ST2 IL33 inh inactive.
Cc1nc2ccccc2c2oc(C(=O)N3CCN(C)CC3)cc12 was read as ST2 IL33 inh inactive.
O=C1CC(c2ccc(Cl)cc2)CC2=C1C(c1ccc(F)cc1)Nc1ccccc1N2 (configuration not stated) was read as ST2 IL33 inh inactive.
`O=C(c1cn[nH]n1)N1CCC(Nc2ccccn2)CC1` gave ST2 IL33 inh inactive.
`COc1cc2c(cc1OC)C1(CCCC1)CN=C2C` gave ST2 IL33 inh inactive.
`COc1ccc(N(N)Cc2ccccc2)cc1` gave ST2 IL33 inh 50%*.
`Cn1c(=O)cc2c3c(c(Br)ccc31)C(=O)c1ccccc1-2` gave ST2 IL33 inh inactive.
For O=C(NCC1CCCCC1)N1CCCC2(CCNC2)C1 (configuration not stated) the results were ST2 IL33 inh inactive.
Cc1cc(N2CCC(Nc3ncccn3)CC2)nc(-c2cccnc2)n1 was read as ST2 IL33 inh inactive.
CC(=O)Nc1ccc(NC2=CC(=NS(=O)(=O)c3ccccc3)c3ccccc3C2=O)cc1 was read as ST2 IL33 inh 83%*.
Cc1cc(C(=O)Nc2ccc(Br)c(C(F)(F)F)c2)ccc1[N+](=O)[O-] was read as ST2 IL33 inh inactive.
Screening Cc1cccc(C(=O)Nc2cccc([N+](=O)[O-])c2C)c1 returned ST2 IL33 inh inactive.
For COc1cccc(NC(=O)CSc2nnc3ccccn23)c1 the results were ST2 IL33 inh inactive.
Cc1ccccc1OCC(=O)n1nnc2ccccc21 was read as ST2 IL33 inh inactive.
O=C(CC1(O)C(=O)Nc2ccc(Br)cc21)c1ccc(F)cc1 (configuration not stated) was read as ST2 IL33 inh inactive.
For Cc1ccc(N2C(=O)CC(NCc3ccc(Cl)c(Cl)c3)C2=O)cc1 (configuration not stated) the results were ST2 IL33 inh inactive.
For O=C(Nc1nc2ccccc2s1)c1ccc(S(=O)(=O)N2CCOCC2)cc1 the results were ST2 IL33 inh inactive.
Screening Cc1ccc(NC(=O)CC(=O)NCCc2nc(C)cc(C(F)(F)F)n2)cc1 returned ST2 IL33 inh inactive.
`O=C(CCCn1c(=O)[nH]c2ccsc2c1=O)Nc1ccccc1` gave ST2 IL33 inh inactive.
Screening Cc1ccc(NC(=O)c2cccc(Cl)c2)c(Br)c1 returned ST2 IL33 inh inactive.
`Cc1ccc(S(=O)(=O)N2CCCC2)cc1` gave ST2 IL33 inh inactive.
CC1(C)CC(NC(=O)CC2CCCCC2)CC(C)(C)N1 was read as ST2 IL33 inh 34%*.
O=C(Nc1ccc2nsnc2c1)N1CCCCCC1 was read as ST2 IL33 inh inactive.
Screening CC(=O)N1c2c(cc(Br)cc2S(=O)(=O)NCc2ccc(F)cc2)CC1C (configuration not stated) returned ST2 IL33 inh inactive.
`O=C(Cc1ccccc1)N1CCOCC1` gave ST2 IL33 inh inactive.
COc1cc(C(=O)O/N=C2/C=CC(=O)C=C2C)cc(OC)c1OC was read as ST2 IL33 inh inactive.
`COCC(=O)N[C@H]1C[C@H]2C(=O)NC[C@@H](CCC(=O)N3CCN(c4ccccn4)CC3)N2C1` gave ST2 IL33 inh 51%*.
CN(C)C(=NS(=O)(=O)c1ccc(Br)cc1)c1ccccc1 was read as ST2 IL33 inh inactive.
`Oc1ccc(SCCCCN2CCOCC2)cc1` gave ST2 IL33 inh inactive.
COCc1[nH]nc2c1C(c1cc(OC)c(OC)cc1OC)C(C#N)=C(N)O2 (configuration not stated) was read as ST2 IL33 inh inactive.
For COc1c(-c2ccc(O)c(O)c2)oc2cc(O)cc(O)c2c1=O the results were ST2 IL33 inh inactive.
For N#Cc1c(C(F)(F)F)cc(NCCN2CCOCC2)n2c1nc1ccccc12 the results were ST2 IL33 inh 34%*.
COc1ccc(C2C(C(=O)Nc3ccc(C)cc3C)=C(C)Nc3nnnn32)c(OC)c1 (configuration not stated) was read as ST2 IL33 inh inactive.
For CCC1=C(C)/C(=C\c2[nH]c(C)c(CC)c2C)N=C1C the results were ST2 IL33 inh 78%*.

Source: PubChem (Paczesny and Yang Labs, IUPUI and University of Michigan)
